Reference: ChEMBL document CHEMBL1961873, “Compounds: GSK PKIS; Assays: Nanosyn kinase panel” (2012)

target: T1, Ephrin type-B receptor 2 (Homo sapiens) (UniProt P29323); conditions: at 0.1 µM
T1 sequence (whole entry): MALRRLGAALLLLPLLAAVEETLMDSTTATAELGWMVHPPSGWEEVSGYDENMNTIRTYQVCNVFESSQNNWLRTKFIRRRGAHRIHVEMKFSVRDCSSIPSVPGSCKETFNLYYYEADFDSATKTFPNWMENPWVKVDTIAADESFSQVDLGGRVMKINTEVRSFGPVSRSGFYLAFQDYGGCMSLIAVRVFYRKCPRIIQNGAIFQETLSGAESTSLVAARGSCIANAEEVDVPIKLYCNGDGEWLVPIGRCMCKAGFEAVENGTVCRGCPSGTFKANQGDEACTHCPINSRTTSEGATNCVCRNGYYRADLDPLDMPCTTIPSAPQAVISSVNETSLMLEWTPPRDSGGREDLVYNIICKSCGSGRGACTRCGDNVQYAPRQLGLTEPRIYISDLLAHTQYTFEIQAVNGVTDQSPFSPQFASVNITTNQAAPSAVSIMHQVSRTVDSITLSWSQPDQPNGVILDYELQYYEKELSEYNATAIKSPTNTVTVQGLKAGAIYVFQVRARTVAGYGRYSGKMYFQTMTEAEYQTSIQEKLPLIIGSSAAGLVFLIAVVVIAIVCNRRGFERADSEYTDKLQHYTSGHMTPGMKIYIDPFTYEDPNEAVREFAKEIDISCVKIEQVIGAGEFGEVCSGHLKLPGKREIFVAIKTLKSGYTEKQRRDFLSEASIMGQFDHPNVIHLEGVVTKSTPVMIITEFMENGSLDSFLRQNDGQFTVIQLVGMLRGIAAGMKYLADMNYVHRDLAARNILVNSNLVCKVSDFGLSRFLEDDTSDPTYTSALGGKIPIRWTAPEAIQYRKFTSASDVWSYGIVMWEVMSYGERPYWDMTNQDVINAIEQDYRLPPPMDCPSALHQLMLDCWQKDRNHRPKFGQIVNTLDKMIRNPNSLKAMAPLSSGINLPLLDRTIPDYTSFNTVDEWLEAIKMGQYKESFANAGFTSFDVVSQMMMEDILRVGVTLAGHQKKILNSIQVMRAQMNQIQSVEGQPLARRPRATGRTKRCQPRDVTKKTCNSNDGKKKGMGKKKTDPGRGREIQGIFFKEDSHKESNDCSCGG
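Further: reported as mean inhibition of EPHB2, from the GSK PKIS dataset.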

| SMILES | inhibition [%] |
| --- | --- |
| C[C@@H](Oc1cc(-n2cnc3ccc(OCC4CCN(C)CC4)cc32)sc1C(N)=O)c1ccccc1C(F)(F)F | -9.54 |
| Cc1cc(O)cc(C)c1/C=C/c1cncc(C(=O)N(C)C)c1 | 9.34 |
| c1ccc(Nc2ncc(-c3ccccc3)o2)cc1 | 7.58 |
| COc1ccc(-c2nn3ncccc3c2-c2ccnc(Nc3cccc(C(F)(F)F)c3)n2)cc1 | 2.91 |
| Cc1ccc(NC(=O)CC2CC2)cc1-c1ccc(C(=O)NCC2CC2)cc1 | 6.33 |
| COC(=O)c1ccc2c(c1)C(=Cc1cc(Br)c(O)c(Br)c1)C(=O)N2 | 6.3 |
| Cc1ccc2c(-c3ccnc(Nc4ccc5c(c4)OCCO5)n3)c(-c3ccc(C(F)(F)F)cc3)nn2n1 | -7.93 |
| COc1cc(/C=N/Nc2ncnc3c2cnn3C(C)C)ccc1O | 5.57 |
| Nc1ccc(C#Cc2cncnc2Nc2ccc(OCc3cccc(F)c3)c(Cl)c2)cc1 | 1.34 |
| ON=C1CCc2cc(-c3nc(C4CCNCC4)[nH]c3-c3ccncc3)ccc21 | -5.22 |
| COc1cccc(-n2ncc3c(N/N=C/c4ccc(C)cc4)ncnc32)c1 | 6.77 |
| CCS(=O)(=O)c1ccc(OC)c(Nc2ncc(-c3cccc(OC)c3)o2)c1 | 9.46 |
| CC(C)c1ccc2c(c1)NC(=O)/C2=N/Nc1ccc(S(N)(=O)=O)cc1 | 0.18 |
| Cc1cc(Cl)cc2c1NC(=O)C2=NNc1ccc(S(N)(=O)=O)cc1 | 4.48 |
| CC(C)c1ccc(Nc2nccc(-c3cnn4ncccc34)n2)cc1 | 7.64 |
| N#Cc1cccc(Nc2nccc(-c3cnn4ncccc34)n2)c1 | 15.1 |
| Oc1cccc(-c2nc(-c3ccccc3)[nH]c2-c2ccncc2)c1 | 8.8 |
